# Assay outcomes: PubChem BioAssay, National Center for Advancing Translational Sciences (NCATS)
# This is a sample that favours compounds with a hit; in the whole collection about 2.8% have one here.
# hERG WT inh: inhibitors of human wildtype KCNH2 potassium channel. Q12809. U2OS, BacMam KCNH2, thallium flux FluxOr; stronger effect = lower value. activity change, % at 1.84 µM. actives 0.37% (n = 340,000). AID 720551;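 active = maximum activity change below -70%; inconclusive = maximum activity change between -70% and -50%; inactive = maximum activity change above -50%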; note: % is set by controls: 0 for no effect and ±100 for the full control effect
#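 U2OS cells transduced with wild-type KCNH2 virus are loaded with FluxOr dye for 45 min, and thallium flux is measured in kinetic reads before and after stimulation buffer. Rate constants are normalized to DMSO controls.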
# GLP-1R agonist: GLP-1 receptor (human) agonism. HEK293 GLP-1R CRE-luciferase, luminescence, 4-6 h; cells express a hypersensitive GLP-1R form. Potency, µM (top dose mostly 45.6 µM), inactives show at the top dose activation, hits mostly activators. P43220. actives 0.007% (n = 380,000). AID 624172; note: potency is the fitted concentration of half-maximal effect; % of control where 0% means no effect
# KCNH2 3.1 inh: inhibitors of human KCNH2 3.1 potassium channel isoform. U2OS KCNH2 3.1, thallium flux FluxOr; stronger effect = lower value. activity change, % (tested at about 1.8 µM). actives 0.95% (n = 340,000);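 active = maximum activity change below -70%; inconclusive = maximum activity change from -70% to -50%; inactive = maximum activity change above -50%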;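 note: thallium influx rate constant from kinetic fluorescence after stimulation buffer; % is set by controls: 0 for no effect and ±100 for the full control effect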
#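 Virally transduced U2OS (3.1 isoform, 4 h infection in dark at RT) → overnight 37 C → FluxOr + Red40 in HBSS/HEPES, 45 min → stimulation buffer, 2 min kinetic read → rate constant vs DMSO controls.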
# GLP-1R inv ag: GLP-1 receptor (human) inverse agonism; Potency, µM (doses to about 38.3 µM), for inactives: at the top dose activity change, negative = inhibition, hits mostly inhibitors; AID 624417; HEK293 GLP-1R CRE-luciferase, luminescence, 24 h; GLP-1R form is constitutively active; P43220; actives 1.6% (n = 410,000); note: potency is the fitted concentration of half-maximal effect; % is set by controls: 0 for no effect and ±100 for the full control effect; nearly all actives have a fitted effect of over 55% in size
#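 Inverse agonists were sought by their lowering of basal cAMP reporter luciferase output in HEK293 cells stably carrying constitutively active human GLP-1R, after 24 h compound treatment.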
# GLP1R cytotox: cytotoxic in the GLP-1 receptor inverse agonist counter-screen. AID 624418. actives 0.13% (n = 410,000). Potency, µM (series often up to 38.3 µM), for inactives: top-dose activity change, negative = inhibition, actives largely listed as inhibitors. HEK293 cAMP-luciferase reporter cells, luminescence, 24 h;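 note: loss of luciferase light is scored as toxicity; potency is the fitted concentration of half-maximal effect; % is set by controls: 0 for no effect and ±100 for the full control effect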
#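 Seeding density was 200 cells/uL; after overnight-length (12 h) culture, 23 nL compounds went on for 24 h at 37 °C. Readout used a luciferase detection reagent, luminescence taken after 12 min at room temperature.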
# GLS inh: glutaminase GLS (human) inhibition; O94925; GLS enzymatic activity, qHTS titration; Potency, µM (doses to about 45.5 µM), without a hit: at the highest dose activity change, negative = inhibition, hits mostly inhibitors; actives 0.21% (n = 410,000); AID 624170; note: potency is the fitted concentration of half-maximal effect; % is set by controls: 0 for no effect and ±100 for the full control effect
# Target sequence (O94925 whole entry, looked up): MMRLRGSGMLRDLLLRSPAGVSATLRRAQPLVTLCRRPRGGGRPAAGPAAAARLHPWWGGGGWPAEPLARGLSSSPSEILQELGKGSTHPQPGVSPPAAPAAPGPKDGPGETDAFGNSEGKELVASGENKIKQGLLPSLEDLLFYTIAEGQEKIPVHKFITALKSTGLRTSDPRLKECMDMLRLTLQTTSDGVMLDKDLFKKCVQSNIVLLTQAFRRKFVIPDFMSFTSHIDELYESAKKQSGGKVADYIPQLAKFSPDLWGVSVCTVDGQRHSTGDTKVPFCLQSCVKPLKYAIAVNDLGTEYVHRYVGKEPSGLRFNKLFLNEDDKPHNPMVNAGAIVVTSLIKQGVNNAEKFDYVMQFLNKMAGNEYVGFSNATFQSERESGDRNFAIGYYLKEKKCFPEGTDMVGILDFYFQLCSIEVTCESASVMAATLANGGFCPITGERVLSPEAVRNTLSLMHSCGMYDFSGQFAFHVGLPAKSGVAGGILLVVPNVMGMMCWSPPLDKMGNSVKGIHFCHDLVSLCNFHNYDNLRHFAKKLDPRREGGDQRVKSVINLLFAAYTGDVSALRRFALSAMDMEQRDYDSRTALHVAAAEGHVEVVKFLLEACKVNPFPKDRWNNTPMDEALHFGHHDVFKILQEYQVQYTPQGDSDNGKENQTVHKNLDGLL
#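 hKGA; 45 mM KH2PO4 pH 8.2 + 0.02% Tween-20; cpd via pin tool; 1 mM Gln soln; GluOx/HRP/Amplex Red; RT 30 min; fluor. t0 & final.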
# * hit, by the source's call; ? = inconclusive; / = no result shown. Unless noted, calls come from the whole dose curve; as a rule, active = well fitted curve in the direction sought with a large enough effect; inconclusive = small, poorly fitted or top-dose-only effect, or another doubt; inactive = no such curve, though single readings can be large; an effect the other way counts as inactive or inconclusive.
SMILES,hERG WT inh,GLP-1R agonist,KCNH2 3.1 inh,GLP-1R inv ag,GLP1R cytotox,GLS inh
CN1CCC(N(C)C(=O)/C=C/c2cn(-c3ccccc3)nc2-c2cccs2)CC1,1,20%,2,5.6µM*,?,-11%
COc1ccc(C)cc1S(=O)(=O)NCCC1=CCCCC1,-257*,5%,2,-1%,-4%,-6%
CCN(CC)c1ccc(/C=N/N2C(C)CCCC2C)c(O)c1 (centres undefined),3,17%,14,?,18%,-28%
Cc1cc(C)c2c(c1)NC(C(=O)O)C1CC=CC21 (centres undefined),0,6%,-1,-4%,6%,10µM*
COCc1c(C(=O)OCC(=O)NCCN2C(=O)CSC2=O)oc2ccccc12,-120*,0%,8,-6%,73%,12%
CCOc1ccccc1N1C(=O)CC(Sc2ncccc2C(=O)O)C1=O (centres undefined),14,-1%,-3,2%,-3%,18µM*
Cc1c(Cl)cccc1NC(=O)C(=O)NCC(c1cccnc1)N1CCN(c2ccccc2)CC1 (centres undefined),/,/,/,9%,8%,7%
O=C(/C=C/c1ccc(Cl)c([N+](=O)[O-])c1)Nc1cccc(NC(=O)c2ccco2)c1,/,-10%,-14,?,?,10%
Cc1ccc(C(=O)CC2(O)C(=O)N(CCc3ccccc3)c3ccc(Br)cc32)o1 (centres undefined),6,2%,18,7.9µM*,-30%,-1%
Cc1ccc(C)c(OCCC(=O)OCC(=O)Nc2ccc(N3CCOCC3)cc2)c1,-3,5%,-7,-28%,5%,10%
O=C1C=CC(=C(c2ccc(O)cc2)c2ccc(O)cc2)C=C1,-4,-6%,5,5.6µM*,8.9µM*,28%
CCOC(=O)CSC1=C(C#N)C(c2ccc(Cl)cc2)CC(=O)N1 (centres undefined),7,-2%,0,8%,-7%,1%
O=C(NNC(=S)NC(=O)c1ccccc1Cl)c1cccc([N+](=O)[O-])c1,-17,2%,-2,1%,-7%,-20%
Cc1ccc(N=Nc2c(C)[nH]n(C(N)=S)c2=O)cc1C,1,-4%,-23,0.5µM*,?,-4%
CCc1ccc(-n2c(=O)c3cccnc3n2CC(=O)N(CC)c2cccc(C)c2)cc1,/,/,/,?,-10%,-4%
COc1ccc(Nc2nc(Cl)nc(NCc3ccco3)n2)c(OC)c1,-4,-5%,-2,13%,-4%,11%
O=C(NCCS(=O)(=O)c1ccc(Cl)cc1)c1ccc(F)cc1,1,4%,7,12%,11%,-2%
CC(C)(C)c1cc(Cl)ccc1OCCOCCN1CCCC1,5,4%,?,?,?,11%
CN(C)CCN1C(=O)C2C(C(=O)Nc3cc(Cl)cc(Cl)c3)C3C=CC2(O3)C1C(=O)NC1CCCCC1 (centres undefined),12,0%,2,10µM*,-2%,2%
O=C1C2C3C=CC(C3)C2C(=O)N1CCN1CCN(S(=O)(=O)c2ccc3ccccc3c2)CC1 (centres undefined),4,-4%,-4,11µM*,-16%,2%
Cc1nn(Cc2ccc(Cl)cc2Cl)c(C)c1NC(=O)c1ccc(COc2cc(Cl)ccc2Cl)o1,0,2%,-28,?,-12%,-10%
OCCN1CCN(c2nc(-c3ccccc3)c3cc(Br)ccc3n2)CC1,-30,10%,-71*,?,20%,5%
O=C(N/N=C/c1ccccc1O)NC12CC3CC(CC(C3)C1)C2,-1,21%,-5,10µM*,-4%,3%
Cc1cccc(NC(=O)NC(C)CCc2ccccc2)c1 (centres undefined),-20,12%,/,10µM*,-13%,-6%
Cc1cccc(CSCC(=O)N2CCN(S(=O)(=O)c3ccccc3C#N)CC2)c1,-238*,-5%,8,-3%,-4%,3%
